This assay concerns the target Pantothenate synthetase (Mycobacterium tuberculosis (strain ATCC 25618 / H37Rv)) (UniProt P9WIL5). The experiment in a line: Recombinant Mtb pantothenate synthetase (PanC) inhibitors, coupled enzyme, confirmatory (AID 375).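 Also: 0% = full reaction with vehicle and 100% = no enzyme background.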 To be noted: coupled enzyme assay; at 10 µM, active compounds read high.

As a reminder, the inhibition is the percentage by which the read-out fell short of the control.

Values without a mark were called inactive. No rule for the calls is given here.

Sequence of Pantothenate synthetase (Mycobacterium tuberculosis (strain ATCC 25618 / H37Rv)) (P9WIL5 whole entry, looked up): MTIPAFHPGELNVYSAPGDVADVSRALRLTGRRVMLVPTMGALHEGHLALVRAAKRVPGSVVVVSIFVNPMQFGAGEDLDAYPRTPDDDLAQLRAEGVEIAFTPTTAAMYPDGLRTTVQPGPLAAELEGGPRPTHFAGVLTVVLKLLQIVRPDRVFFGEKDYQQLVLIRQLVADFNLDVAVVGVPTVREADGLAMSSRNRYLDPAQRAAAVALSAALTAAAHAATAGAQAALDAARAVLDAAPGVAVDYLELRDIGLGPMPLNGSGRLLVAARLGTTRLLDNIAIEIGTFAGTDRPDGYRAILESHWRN

As for `COCCNC(=O)C(c1cccs1)N(C(=O)Cn1nnc2ccccc21)c1ccccc1` (configuration not stated), the inhibition was 6%. To `CCOC(=O)N1CCC(NC(=O)C2CCN(S(=O)(=O)c3cccc4cccnc34)CC2)CC1` belongs 0%. To `Cc1ccc(C2=Nc3ccccc3NC(C)(c3ccc(C)o3)C2)o1` (configuration not stated) belongs 0%. The value for `COc1ccccc1N1CCN(C(=O)c2oc3cc(C)c(C)cc3c2C)CC1` was 0%.

For the compound `Cn1ccnc1SCCC#N`, the inhibition is 7%. Turning to `Cc1ccc(C(C)C)c(OCCn2c(=O)oc3ccccc32)c1`, the inhibition is 0%. As to `O=C(CNS(=O)(=O)c1ccccc1)NCc1ccccn1`, the inhibition was 9%. The value for `COc1ccc(C(=O)Nc2cccc(-c3nc4ncccc4o3)c2C)cc1OC` was 2%; that for `COc1ccc(NS(=O)(=O)c2ccc(NC(C)=O)cc2)cc1OC` was 0%; that for `COc1ccc(C)cc1S(=O)(=O)N(C)CC(=O)Nc1ccc2c(c1)OCCO2` was 2%. The value for `Cn1c(=O)[nH]c(=O)c2c1nc(N1CCNCC1)n2Cc1cccc2ccccc12` was 8%; that for `O=C(CCCN1C(=O)c2ccccc2C1=O)NCc1cccnc1` was 3%; that for `CC(C)n1nnnc1SCC(=O)Nc1ccccc1N1CCOCC1` was 1%. With `COc1ccc(-c2nc(CSCC(=O)NCc3ccc4c(c3)OCO4)c(C)o2)cc1OC`, the inhibition was 0%. The value for `CCCS(=O)(=O)Nc1c(C(=O)O)[nH]c2ccccc12` was 0%; that for `O=C(NC(=O)c1ccc(Cl)cc1)Nc1cc(N2CCCCC2)ncn1` was 0%; that for `O=C(CCNS(=O)(=O)c1cccc2nsnc12)Nc1ccc2c(c1)OCCO2` was 0%. In the case of `CN(C(=O)CSc1nc2c(c(=O)[nH]1)CCCC2)C1CCCCC1`, the inhibition was 0%.

As to `CCOC(=O)c1ccc(NC(=O)NC(C)C2CCCO2)cc1` (configuration not stated), the inhibition is 0%.

With `O=C(c1ccc2c(c1)OCO2)N1CCNc2ccccc2C1`, the inhibition was 0%.

Regarding `COC(=O)c1ccc(C2C(C#N)=C(N)Oc3cc(C)n(C)c(=O)c32)cc1` (configuration not stated), the inhibition was 0%.

With `COc1cccc2cc(C(=O)OC3CCN(C)CC3)c(=O)oc12`, the inhibition was 9%. Consider `CCOc1ccc(N(CC(=O)OC)S(=O)(=O)c2ccc(OC)c(OC)c2)cc1`, for which the inhibition is 0%. The value for `O=C(CSc1nnc(Cn2cnc3ccccc32)o1)c1ccccc1` was 0%; that for `Cc1cccc(Nc2ccccc2C(=O)O)c1C` was 4%; that for `Cc1cc(NC(=O)COc2cccc3cccnc23)no1` was 6%. The value for `CCN(CC)S(=O)(=O)c1ccc(N2CCCC2)c(C(=O)OCC(=O)/C(C#N)=C(\C)N)c1` was 6%; that for `COc1ccc(CN(C(=O)CN2C(=O)COc3ccccc32)C2CCCC2)c(OC)c1` was 0%. The value for `COc1nc(OC)nc(N2CCC(NC(=O)C(Cc3ccc(C(C)C)cc3)NC(C)=O)CC2)n1` (configuration not stated) was 5%; that for `CCOC(=O)c1ccc(COC(=O)CCc2nc3ccccc3[nH]c2=O)o1` was 0%; that for `Cn1ncc2c(Nc3ccccc3Br)ncnc21` was 0%.

In the case of `Cc1nn(-c2ccc(F)cc2)c2c1cc(C#N)c1nc3ccccc3n12`, the inhibition is 6%.

Regarding `Cc1ccc(-c2nc3cc(NC(=O)C(C)C)ccc3o2)cc1C`, the inhibition is 0%. To `O=C(NCc1cccnc1)C1c2ccccc2C(=O)N1Cc1ccco1` (configuration not stated) belongs 1%; to `CCN1CCN(Cc2ccc(NC(=O)Nc3ccc(SC)cc3)cc2)CC1`, 2%. To `Cc1occc1-c1nnc(SCC(=O)N2CCOCC2)n1Cc1ccco1` belongs 6%; to `COCCN(CCOC)Cc1c(C)[nH]c2ccccc2c1=O`, 0%; to `O=C(Nc1ccc2c(c1)OCCO2)NC1CCCCC1`, 0%. To `COc1ccc(-c2cc(C(=O)Nc3ccc(C)cc3)no2)cc1` belongs 0%; to `Cc1ccc2c(CC(=O)OCc3csc(C)n3)coc2c1`, 0%; to `Cc1ccc(S(=O)(=O)N2CCC(C(=O)N3CCN(Cc4ccccc4)CC3)CC2)cc1`, 0%. In the case of `c1ccc2c(c1)[nH]c1c(N3CCC4(CC3)OCCO4)ncnc12`, the inhibition is 0%.

(Values after PubChem BioAssay.)
